We go through 68 molecules from PubChem BioAssay AID1851 (National Center for Advancing Translational Sciences (NCATS), 2009).

Among all 16,000 compounds or so, about 2,600 (16%) were called active. Another 20% or so got no clear call; they are omitted. Not all results are given here. A number with no mark means an inactive call. The call rests on the fitted dose curve; in most records, active means well fitted curve in the direction sought with a large enough effect; inconclusive means small, poorly fitted or top-dose-only effect, or effect the other way; inactive means no such curve, though single readings can be large or run the other way.
On the % scale 0 is the no-effect control and ±100 the full control effect.

Chain of Cytochrome P450 2D6 (Homo sapiens) (P10635 whole entry, looked up): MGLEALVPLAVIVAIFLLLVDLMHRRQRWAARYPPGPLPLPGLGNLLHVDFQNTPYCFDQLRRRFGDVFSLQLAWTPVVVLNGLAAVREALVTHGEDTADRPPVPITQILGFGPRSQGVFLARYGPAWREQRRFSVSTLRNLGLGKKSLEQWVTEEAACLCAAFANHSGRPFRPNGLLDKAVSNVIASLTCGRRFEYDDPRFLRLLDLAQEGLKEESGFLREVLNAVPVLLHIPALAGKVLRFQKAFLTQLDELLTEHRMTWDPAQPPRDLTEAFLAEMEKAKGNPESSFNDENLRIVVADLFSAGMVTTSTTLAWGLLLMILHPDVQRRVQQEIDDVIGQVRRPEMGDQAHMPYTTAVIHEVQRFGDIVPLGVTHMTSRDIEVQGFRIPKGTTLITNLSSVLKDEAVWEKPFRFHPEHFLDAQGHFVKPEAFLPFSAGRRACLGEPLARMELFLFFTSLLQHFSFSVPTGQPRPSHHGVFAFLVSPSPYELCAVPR

The assay has as its target Cytochrome P450 2D6 (Homo sapiens) (UniProt P10635). The experiment in a line: Cytochrome panel assay with activity outcomes. Particulars: recombinant CYP, pro-luciferin dealkylation, luminescence, p450-cyp2d6; series mostly up to 57.1 µM.
The AC50 is the concentration giving half of the maximal activity seen. On to `O=C(CCN1C(=O)C2C3C=CC(C3)C2C1=O)N1CCN(c2cccc(Cl)c2)CC1` (stereo not drawn), for which the AC50 result is “inactive”.

On to `NCCS(=O)O`, for which the AC50 entry was “inactive”.

As for `CCOC(=O)c1c(NC(=O)Nc2ccccc2)sc(C)c1C`, the AC50 result was “inactive”.

In the case of `Cc1ccc(-c2cc(C(=O)NCc3ccco3)c3ccccc3n2)s1`, the AC50 entry is “inactive”.

With `CCCSc1nc(C)cc(C)c1C(N)=O`, the AC50 result was “inactive”.

Regarding `COc1cccc(Nc2ncc3nc(-c4ccc(F)cc4)c(=O)n(C)c3n2)c1`, the AC50 result was “inactive”.

As to `CC(C)=C1C(=O)C(c2ccccc2)=C2CN3C(=O)N(CCc4ccccc4)C(=O)[C@]3(Cc3ccccc3)[C@H]21`, the AC50 entry is “inactive”.

In the case of `O=S(=O)(c1ccccc1)N1CCC2(CC1)CN(Cc1ccccc1)C2`, the AC50 was 0.158 µM (active).

Consider `CO[C@@H]1COC(=O)[C@H]2CCCN2C(=O)[C@@H](C)COC(=O)CCC[C@H]1C`, for which the activity, negative = inhibition was 12% [at 11.4 µM].

`COc1ccccc1N1CCN(CCCNc2cc(=O)n(C)c(=O)n2C)CC1`: the AC50 result is “inactive”.

As for `CN1CCC(=C2c3ccccc3C=Cc3ccccc32)CC1`, the AC50 is 2.51 µM (active).

Turning to `COc1ccc(-n2c(=O)c(C)nc3cnc(N4CCNCC4)nc32)cc1`, the AC50 entry was “inactive”.

As for `COc1ccc(NC(=O)c2ccc(C(=O)c3cc(OC)ccc3OC)cc2)cc1`, the AC50 entry is “inactive”.

On to `N#C/C(=N\O)c1nc(-c2ccccc2)cs1`, for which the AC50 entry was “inactive”.

Consider `Cc1cc(C)n2nc(SCC(=O)N/N=C/c3ccccc3F)nc2n1`, for which the AC50 result is “inactive”.

Regarding `CN1CCN([C@@H](c2ccccc2)c2ccc(Cl)cc2)CC1`, the AC50 is 2 µM (active).

For the molecule `CN(C)c1ncc2nc(-c3ccc(F)cc3)c(=O)n(CCc3ccccc3)c2n1`, the AC50 entry is “inactive”.

`CCOC(=O)C1=NOC(CNC(=O)C2=NOC(CNC(=O)c3c(-c4ccccc4Cl)noc3C)C2)C1` (stereo not drawn): the AC50 result was “inactive”.

On to `CCN1C(=O)C(CC(=O)Nc2ccc(Br)cc2)N(CCCc2ccccc2)C1=S` (stereo not drawn), for which the half-maximal activity concentration (AC50) was 10 µM (active).

Regarding `COC(Cn1c(C)c(C(C)=O)c(C(C)=O)c1C)OC`, the AC50 result is “inactive”.

Regarding `CN1CCCC2(CCN(S(=O)(=O)c3ccccc3)CC2)C1`, the AC50 result is “inactive”.

For the molecule `CC(=O)Nc1ccc(NC(=O)C2CCN(S(=O)(=O)c3cccc4nonc34)CC2)cc1`, the AC50 entry was “inactive”.

Turning to `Clc1ccccc1-c1nc(-n2ccnc2)c2ccccc2n1`, the AC50 was 12.6 µM (active).

Take `O=C(Nc1cccc(-c2nc3ccccc3s2)c1)c1ccc2c(c1)OCO2`: the AC50 was 0.1 µM (active).

Regarding `COc1ccc(O[C@H]2C=C[C@@H](c3ccccc3)O[C@H]2CO/N=C(/C)CCC(=O)OC[C@@H]2O[C@H](c3ccccc3)C=C[C@@H]2Oc2ccc(OC)cc2)cc1`, the activity, negative = inhibition is 8.39% [at 11.4 µM].

As to `Cc1nc2ccc3nc(NC(=O)c4ccc(S(=O)(=O)N5CCOCC5)cc4)sc3c2s1`, the AC50 entry was “inactive”.

`Cc1ccccc1OCC(=O)Nc1sc(C(=O)Nc2cccc(C)c2C)c(C)c1C#N`: the AC50 entry was “inactive”.

Take `NC[C@@H](O)CSCc1ccc(Cl)cc1`: the AC50 is 3.16 µM (active).

Regarding `Cc1nc2cnc(N3CCN(C)CC3)nc2n(-c2ccccc2)c1=O`, the AC50 entry was “inactive”.

Turning to `COCC(=O)Nc1c(I)c(C(=O)NC[C@@H](O)CO)c(I)c(C(=O)N(C)C[C@@H](O)CO)c1I`, the AC50 result is “inactive”.

In the case of `COc1ccc(C(=O)Nc2cccc(OC(=O)c3ccc(C)c(C)c3)c2)cc1`, the AC50 result was “inactive”.

Turning to `COc1ccccc1NC(=O)N1CCC(c2nnc(SCC(N)=O)n2C)CC1`, the AC50 entry is “inactive”.

Turning to `Cc1cc(C)n(-c2nc(NC(C)(C)C)nc(NC(C)(C)C)n2)n1`, the AC50 result was “inactive”.

In the case of `COc1ccc(CN2C(=O)c3ccccc3C(/C=N\OCc3ccc(F)cc3)C2=O)cc1` (stereo not drawn), the AC50 result was “inactive”.

As for `O=C(CCc1ccccc1)Nc1ncn[nH]1`, the AC50 result was “inactive”.

With `Cc1ccccc1-c1cncnc1NC1CCNCC1`, the concentration at half-maximal activity (AC50) is 10 µM (active).

In the case of `COc1cccc([C@@H]2Oc3ccc(OC)cc3/C(=N/O[C@@H](C)CN3CCCc4nc(C)c(C)cc43)[C@@H]2O)c1`, the AC50 is 3.98 µM (active).

Turning to `COc1cc(NC(=O)Cc2c(C(=O)O)[nH]c3ccccc23)cc(OC)c1OC`, the AC50 result is “inactive”.

Turning to `COc1ccc(-n2cccc2C=O)cc1OC`, the AC50 result was “inactive”.

`Cc1ncc(CO)c(CO)c1O`: the AC50 result is “inactive”.

In the case of `C[C@@]1(O)CCOC(=O)C1`, the AC50 entry was “inactive”.

For `CCC(CC)C(=O)Nc1ccc(C)c(O)c1`, the AC50 was 17.8 µM (active).

In the case of `CCCCCN=c1ccn(Cc2ccccc2)c2ccccc12`, the AC50 is 10 µM (active).

`COc1ccc(-n2c(=O)cnc3cnc(OC)nc32)cc1`: the AC50 entry is “inactive”.

As to `CCn1c2ccccc2c2cc(NC(=O)CSc3nnc(-c4ccc(OC)c(OC)c4)n3N)ccc21`, the AC50 was 14.1 µM (active).

With `CN(C)CCCn1cc(C2=C(c3c[nH]c4ccccc34)C(=O)NC2=O)c2ccccc21`, the AC50 result was “inactive”.

Take `C=CCn1c(Cc2ccc(OC)cc2)nnc1SCC(=O)c1cccc([N+](=O)[O-])c1`: the AC50 entry is “inactive”.

As for `COc1ccc(Br)c2c1C[C@H](C(=O)O)CC2`, the activity, negative = inhibition was 7.4% [at 11.4 µM].

With `c1ccc(-c2ccc(C3=Nn4c(Cn5nnc6ccccc65)nnc4SC3)cc2)cc1`, the AC50 result was “inactive”.

For the molecule `Nc1nc(-c2ccc3ccccc3c2)cc(-c2cc(-c3ccc4ccccc4c3)nc(N)n2)n1`, the activity, negative = inhibition is 1.49% [at 11.4 µM].

With `O=c1[nH]c(=O)n([C@@H]2C[C@H](O)[C@H](CO)O2)cc1I`, the AC50 entry is “inactive”.

Regarding `CCCCOC(OCCCC)[C@H](O)CSc1ccc2ccccc2c1`, the activity, negative = inhibition is -15.8% [at 11.4 µM].

Take `O=C(c1ccc2c(c1)N(Cc1ccccc1)C(=O)CS2)N1CCOCC1`: the AC50 entry was “inactive”.

Consider `COCC(=O)N1CCC2(CC1)CN(Cc1ccccc1OC)C2`, for which the AC50 entry is “inactive”.

With `CCN(CC)S(=O)(=O)c1cc(C(=O)Nc2ccncc2)ccc1Cl`, the AC50 is 2.24 µM (active).

As to `N[C@H](C(=O)O)c1cccc(O)c1`, the AC50 entry is “inactive”.

For the molecule `COC(=O)N1CCC[C@@]2(CCN(C(c3ccccc3)c3ccccc3)C2)C1`, the AC50 was 2 µM (active).

As for `COC(=O)[C@@H]1O[C@@H](SCCN)[C@@H](O)[C@H](O)[C@H]1O`, the activity, negative = inhibition was -0.405% [at 11.4 µM].

Turning to `N#Cc1c(-n2ccnc2)cccc1-n1ccnc1`, the AC50 was 6.31 µM (active).

As for `COC(=O)N1CCC2(CC1)CCN(c1ccncc1)CC2`, the AC50 entry is “inactive”.

Turning to `CC[N+](CC)(CC)CC(=O)Nc1c(C)cccc1C`, the AC50 entry was “inactive”.

Turning to `CC(C)=CCC/C(C)=C/CO/N=C1/C[C@@H](O)[C@@H](O)[C@@H]2[C@@H]3C(=O)N(C4CCCCC4)C(=O)[C@H]3CC[C@H]12`, the activity, negative = inhibition was -9.81% [at 11.4 µM].

Regarding `CCCC1c2c(ccc3ccccc23)Oc2ccc3ccccc3c21`, the activity, negative = inhibition was 4.73% [at 11.4 µM].

For the molecule `CCOc1cc(CC(=O)N[C@@H](CC(C)C)c2ccccc2N2CCCCC2)ccc1C(=O)O`, the AC50 result was “inactive”.

Turning to `C/C(=N\OC(=O)c1cccc(C)c1)c1sc(-c2ccccc2)nc1C`, the AC50 result is “inactive”.

On to `CCOC(=O)N1CCN(C(=O)c2ccc(NC(C)=O)cc2)CC1`, for which the AC50 entry is “inactive”.

Turning to `Nc1nc(-c2cccs2)cs1`, the AC50 entry was “inactive”.

`COc1ccc(-n2c(=O)c(-c3cccs3)nc3cnc(Oc4ccccc4)nc32)cc1`: the AC50 entry is “inactive”.
